Measurements from PubChem BioAssay (NCI).
Compounds without any hit were thinned out: in the full panel of roughly 83,000, 20% have a hit.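 Testing used 96-well plates and a 48-hour single-concentration exposure. Example: -40 means 40% of the starting cells died.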 Activity calls are given as the source filed them. The calls were made as follows: active = growth percent below 10; inactive = the rest.

system: NCI-H322M lung; experiment: NCI-60 one-dose screen, 48 h (100 = growth as untreated, 0 = no growth, -100 = all killed); conditions: 10 µM unless noted

Compound | growth
Cc1nnc(-c2ccc3c(c2)nc(/C=C/c2ccccc2)n3C2CCCCC2)o1 | 85.9% (inactive)
Nc1nc(N)c2c(n1)NC(c1ccc(Cl)cc1)C1CCc3ccccc3C1=N2 (stereo unspecified) | 71.7% (inactive)
Fc1ccc(Cn2cc(CSc3nc4ccccc4o3)nn2)cc1 | 91.9% (inactive)
CC(C)(C)c1cc(Cl)c(O)c(CNCCO)c1 | 118% (inactive)
Nc1nc2c(c3ncccc13)C(c1cccc(Cl)c1)Cc1ncccc1-2 (stereo unspecified) | 49.7% (inactive)
COc1ccc(C(=O)N2c3ccccc3Sc3ccccc32)c(C(F)(F)F)c1 | 53.4% (inactive)
Cc1ccc(C(=O)c2ccc(CC(=O)NN3C(=O)c4ccccc4C3=O)n2C)cc1 | 102% (inactive)
C=C1C(=O)O[C@H]2[C@H]1CC/C(Cn1cc(CCC)nn1)=C\CC[C@@]1(C)O[C@@H]21 | 90.2% (inactive)
O=C(/C=C/c1ccccc1)c1ccc(Nc2nc(Nc3ccc(F)cc3)nc(Nc3ccc(Cl)cc3)n2)cc1 | 94.5% (inactive)
N#Cc1cccc(C2C3=C(COC3=O)N(CCO)c3cc4c(cc32)CCC4)c1 (stereo unspecified) | 34.2% (inactive)
CCN1C(=O)N(CC)C2Nn3c(s/c(=C\c4ccccc4Br)c3=O)=NC21 (stereo unspecified) | 46.7% (inactive)
Cc1ccc(C=C2C(=O)NC(=O)NC2=O)cc1 | 110% (inactive)
Cc1cccc(N2CCC(=O)NC2=S)c1 | 101% (inactive)
N#C/C(=C\c1ccc(-c2cccc(C(F)(F)F)c2)o1)c1ccccc1 | 86% (inactive)
N#C/C(=C\c1ccc([N+](=O)[O-])cc1)n1nnc2cc(F)c(F)cc21 | 72.5% (inactive)
CC/C=C\CCC/C=C1/C(=O)C=C[C@@H]1C/C=C\CCCC(=O)OC | 101% (inactive)
CN(C)c1ccc(/C=C(\C#N)c2cc3ccccc3[nH]2)cc1 | 38.4% (inactive)
O=C(Nc1ccc(Br)cc1)C1=NCCCCN1 | 98.1% (inactive)
CNC(=O)c1cc(Oc2cccc3nc(NC(=O)Nc4cc(C(F)(F)F)ccc4Cl)ccc23)ccn1 | 101% (inactive)
COc1cccc(CCNc2ncnc3c2ncn3Cc2nnc3c4ccccc4c(Cl)nn23)c1 | 52.8% (inactive)
CCOC(=O)c1c(C)nc2c(c1N)/C(=C/c1ccc(OC)cc1)C(=O)N2Cc1ccccc1 | 74.9% (inactive)
O=S(=O)(NCCNc1nccc(-c2c(-c3ccc(F)c(O)c3)nc3sccn23)n1)c1ccc(F)cc1 | 47.6% (inactive)
S=C(c1ccc2c(c1)OCO2)N1CCN(c2cccc(Cl)c2)CC1 | 57.3% (inactive)
CN1CCN(CCOc2ccc(-c3cnc4c(-c5ccc(F)cc5)cnn4c3)cc2)CC1 | 75% (inactive)
O=C(Cc1ccc(/C=C/C(=O)c2ncc[nH]2)cc1)Nc1cc(C(F)(F)F)cc(C(F)(F)F)c1 | 96.4% (inactive)
CCN(CC)c1ccc(/C=N/NC(=O)Cc2ccc(Nc3ccnc(C(F)(F)F)c3)cc2)c(O)c1 | 25.9% (inactive)
